According to article PMC5540273 (PLoS ONE, 2017):

Key:
Conditions in all cases: concentration: 1 μM, replicates: in singlicate; n = 1
TNNI3K = system: TNNI3K
TRKA = system: T1, TRKA
T1 construct: gene NTRK1

TRKB = system: TRKB
TRKC = system: T2, TRKC
T2 construct: gene NTRK3

TRPM6 = system: TRPM6
TSSK1B = system: TSSK1B
TSSK3 = system: TSSK3
TTK = system: TTK
TXK = system: TXK
[1] = system: TYK2(JH1domain-catalytic)
[2] = system: TYK2(JH2domain-pseudokinase)
TYRO3 = system: TYRO3
ULK1 = system: ULK1
ULK2 = system: ULK2
ULK3 = system: ULK3
VEGFR2 = system: T3, VEGFR2
T3 construct: gene KDR

VPS34 = system: T4, VPS34
T4 construct: gene PIK3C3

VRK2 = system: VRK2
WEE1 = system: WEE1
WEE2 = system: WEE2
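Further: KINOMEscan kinase panel screen.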

SMILES | %Inh (TNNI3K) [%] | %Inh (TRKA) [%] | %Inh (TRKB) [%] | %Inh (TRKC) [%] | %Inh (TRPM6) [%] | %Inh (TSSK1B) [%] | %Inh (TSSK3) [%] | %Inh (TTK) [%] | %Inh (TXK) [%] | %Inh [1] [%] | %Inh [2] [%] | %Inh (TYRO3) [%] | %Inh (ULK1) [%] | %Inh (ULK2) [%] | %Inh (ULK3) [%] | %Inh (VEGFR2) [%] | %Inh (VPS34) [%] | %Inh (VRK2) [%] | %Inh (WEE1) [%] | %Inh (WEE2) [%]
CN(C)c1ncnc2nc[nH]c12 [SKF-31736] | 0 | 0 | 0 | 28 | 30 | 0 | 4 | 0 | 0 | 0 | 26 | 0 | 14 | 42 | 21 | 5 | 47 | 38 | 0 | 0
CNc1nccc(-c2ccc3c(N)n[nH]c3c2)n1 [GSK2206003] | 0 | 52 | 23 | 3 | 0 | 0 | 21 | 37 | 11 | 46 | 89 | 0 | 42 | 41 | 9 | 31 | 15 | 18 | 9 | 7
COc1ccc(NC(=O)c2ccoc2)cc1-c1ccc(C(=O)NCC2CC2)cc1 [GW810437] | 1 | 15 | 26 | 21 | 0 | 0 | 32 | 0 | 0 | 61 | 34 | 12 | 34 | 28 | 41 | 0 | 11 | 0 | 7 | 13
Cc1ccc(NC(=O)c2ccnc(N3CCCCC3)c2)cc1-c1ccc(C(=O)NCC2CC2)cc1 [GW775610] | 13 | 58 | 14 | 0 | 0 | 0 | 23 | 0 | 0 | 19 | 0 | 0 | 0 | 0 | 0 | 0 | 0 | 100 | 0 | 37
COc1cc(Nc2ccnc3cc(-c4ccncc4)ccc23)cc(OC)c1OC.Cl [GW494610] | 14 | 38 | 7 | 37 | 16 | 0 | 22 | 0 | 92.8 | 17 | 18 | 89 | 100 | 0 | 15 | 0 | 0 | 19 | 0 | 18
COc1cccc2c(-c3ccncc3)c(-c3ccc(F)cc3)nn12 [GW468513] | 6 | 17 | 11 | 0 | 9 | 49 | 21 | 0 | 6 | 25 | 67 | 0 | 3 | 0 | 0 | 0 | 10 | 12 | 4 | 0
Cl.N#CCc1ccc(Nc2nccc(Nc3ccc(Oc4ccccc4)cc3)n2)cc1 [GW639905] | 0 | 0 | 39 | 34 | 29 | 6 | 10 | 11 | 36 | 40 | 72 | 36 | 23 | 0 | 15 | 0 | 0 | 24 | 0 | 0
Cl.O=C(Nc1ccc(Oc2ccc3[nH]c(NC(=O)c4ccco4)nc3c2)cc1)Nc1cc(C(F)(F)F)ccc1F [GW683134] | 87 | 98.9 | 98.3 | 97.4 | 1 | 0 | 6 | 0 | 16 | 16 | 24 | 42 | 24 | 0 | 32 | 78 | 0 | 15 | 0 | 0
CCNC(=O)/C=C/c1n[nH]c2cc(Sc3ccccc3C(=O)NC)ccc12 | 22 | 34 | 0 | 0 | 0 | 19 | 13 | 0 | 0 | 0 | 0 | 0 | 10 | 36 | 1 | 99.9 | 0 | 14 | 14 | 0
Cc1ccc(NC(=O)c2cccc(N3CCCCC3)c2)cc1-c1ccc(C(=O)NCC2CC2)cc1 [GSK1917008] | 28 | 0 | 0 | 0 | 23 | 28 | 10 | 11 | 7 | 16 | 0 | 0 | 37 | 13 | 18 | 6 | 0 | 0 | 0 | 18
CSc1ccc(NC2=C(c3ccc(Cl)cc3)C(=O)NC2=O)cc1 [SB-317658] | 2 | 5 | 0 | 0 | 0 | 3 | 0 | 6 | 23 | 0 | 0 | 0 | 19 | 0 | 12 | 0 | 22 | 13 | 5 | 0
Cc1ccc(C)c(NC(=O)Nc2ccc(C)c(-c3ccc(C(=O)Nc4ccncc4)cc3)c2)c1 [GSK1398473] | 59 | 0 | 0 | 0 | 2 | 17 | 2 | 13 | 25 | 0 | 4 | 20 | 10 | 0 | 15 | 3 | 0 | 0 | 12 | 12
CN(c1ccc2c(c1)nc(NCc1ccccc1)n2C)c1ccnc(Nc2ccc(CS(C)(=O)=O)cc2)n1.Cl [GW811603] | 0 | 78 | 77 | 55 | 0 | 0 | 37 | 16 | 78 | 40 | 0 | 0 | 0 | 16 | 9 | 99.5 | 40 | 100 | 0 | 29
Nc1ncc(-c2ccc3nccc(-c4ccncc4)c3c2)cc1S(=O)(=O)N1CCCCC1 [GSK1693850] | 1 | 99 | 0 | 0 | 0 | 0 | 7 | 21 | 0 | 4 | 12 | 0 | 0 | 0 | 10 | 18 | 95.5 | 2 | 0 | 0
COc1cccc(CC(=O)N2CCc3cc(-c4cn(C)c5ncnc(N)c45)ccc32)c1 [GSK2608899] | 0 | 75 | 28 | 52 | 0 | 29 | 30 | 0 | 0 | 0 | 39 | 0 | 5 | 5 | 17 | 64 | 0 | 0 | 0 | 0
Cc1cccc(Nc2nc(NCCN)ncc2C(N)=O)c1 [GSK1292139] | 0 | 72 | 57 | 43 | 44 | 38 | 55 | 36 | 11 | 44 | 95.8 | 0 | 64 | 78 | 41 | 3 | 0 | 18 | 0 | 26
COc1ccc(C2=C(Nc3cccc(O)c3)C(=O)NC2=O)cc1 [SB-390766] | 27 | 0 | 41 | 51 | 30 | 8 | 12 | 0 | 8 | 25 | 46 | 0 | 26 | 0 | 25 | 0 | 0 | 0 | 90 | 6
